Reference: the supplement of paper PMC12632987

T1: FBXL12, Q9NXK8
T1 chain: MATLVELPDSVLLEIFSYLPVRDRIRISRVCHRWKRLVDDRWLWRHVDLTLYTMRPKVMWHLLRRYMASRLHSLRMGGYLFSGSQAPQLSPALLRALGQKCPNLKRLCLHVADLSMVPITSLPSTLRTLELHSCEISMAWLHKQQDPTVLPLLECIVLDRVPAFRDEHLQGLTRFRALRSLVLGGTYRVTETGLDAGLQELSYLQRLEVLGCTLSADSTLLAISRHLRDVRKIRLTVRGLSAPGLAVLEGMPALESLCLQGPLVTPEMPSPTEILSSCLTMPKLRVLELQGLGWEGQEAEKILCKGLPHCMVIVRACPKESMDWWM

B1: FBXL12_hotspot_82_99 (protein)
chain: SIAIIGLVNRPPETAVASLRNTADTIITLVEGAREAGVEVVRAVLVVHADPETRAEAERLRPRLEAAGVEVHLEATSAAADARAEAIRAAIEARFAAEDA
B2: FBXL12_hotspot_9_105 (protein)
chain: KHIIVVASAATKEAFLNSSRTALEIAIGLAKAGHKVTVILSYDDPEKFEEWRAALEEELKELLEEAKELGIKIHYAPSPEEKERILEEVLEEHDEEEEEE
B3: FBXL12_hotspot_9_110 (protein)
chain: SSILVIAHVTTRETADTTLATARAVTTGLAAHHDRVDVLIVVSDPEHADEMAALAEATAAELEAEHPNVRAEVVRAPDEAAGRAAIEAREAEFLAAAAEE
B4: FBXL12_hotspot_9_104 (protein)
chain: KHIVIVASASTREAFLNSARTALEIAIGLAKAGHKVTVILHHTRPETAEEARAAVKKELAELIEEAKELGIEIRFAATEEELERLLEEALREADEEEERE
B5: FBXL12_hotspot_9_108 (protein)
chain: MLRILVATVSSLETAGPTIETAAAIARGLVAAGHRVRVIFISANAETGEEMLALARERLGALAAEEGRVTVVLRLAENEEEAEEIKEELLEEALEEVDRA
B6: FBXL12_hotspot_9_106 (protein)
chain: MTILVTAYFEEESTIETTLKYALEIALGLAKAGHKVKVLIGAANEELLKKAKEILETKLKEIVEELKKLGVEIILVDSKEEYEKKKEELLKEAEEEEKEA
B7: FBXL12_hotspot_9_109 (protein)
chain: RTRVVVGVVTSPETADSTLAMLRAVTSGLSRHDDRVHVLIVVQDPANRDALLARAEAVAAELEAEHPNVRVRVVAAPDEEAAEAARAAFLAEVDAEEAAA
B8: FBXL12_hotspot_81_97 (protein)
chain: KELDIVLSQQVQPGDTVEQVRAGLQYQVDLVEAAKAAGVKIRSITVRFSIDTSAFSPEEIEAILAAVEEARARIEALAKEAGAKLIDESAAAIAAVRAAL
B9: FBXL12_hotspot_9_111 (protein)
chain: SSILVVAHVTTAETADSTLETAEAVTRGLAEHHDEVKVLIVVTDPENADEMAAKAEAVAERLEAEHPNVTATVVRAPDEAAGRAAIEAAEAAFLAEADAA
B10: FBXL12_hotspot_95_100 (protein)
chain: RRVVVVVFRHLVTPESAETVRQGVARFKAIVEGLRAAGVEVVAVLVLSYEDEESRALAEELKAEAAPLLDYAHLAPTREAAEAAYAELKARALAEADRLE
B11: FBXL12_hotspot_9_107 (protein)
chain: KTVLVTAYFEKEETVETTLKYAMEIALGLAEAGHKVRVLIGAKNEEILKKAKEILETKLKETVERLKELGVEIIFVSSEEEYEKKKKELLEEMEKEEEEA
B12: FBXL12_hotspot_82_98 (protein)
chain: MISIIGLVNRPPETAVESLRNTAETMIAIVEGARAAGVEVERAVLVVRADPETRAVAEELRPRLEAAGIEVHLKETSEEALATKEAILEEIERRWEEEEE
B13: FBXL12_hotspot_95_102 (protein)
chain: QRKVVVVYRHTVTPENLEQALAGLRRAKEIVEGLKAAGVEVYAVVAVSAETEEQRAQLEAEAEKVAKAADYALVEILLGATPEEVEERAEEMLEEVLKKI
B14: FBXL12_hotspot_9_103 (protein)
chain: MTVLVVGRATTPESVRTTVRTAVEIAEGLVAAGHEVVLILYAADPEVAEVLRRTVEEEFGERVAALRAAGARVVVAPDLEAGERAKREALEEIERREEEE
B15: FBXL12_hotspot_95_101 (protein)
chain: MRRVIILVRQAVTAENIESAIQAIERAAAIARGLRAAGVEVKLIVVAHAPDEETRARIEAAVERHRDVIDEFVLEETEEAMEEKAEELLEEALEEIDEAE
B16: FBXL12_hotspot_109_7 (protein)
chain: MTVIVGGLATRPEHAERTARYVLTITRGLLAAGHRVRVVLAGTEESREILEAAAAELRALGAEVTLVVAETPEEARALYEERLAEAEEELDEEEEEEEEE

Target: T1, FBXL12, Q9NXK8
Experiment: median log2 fold change of GCK-ALFA target abundance (FLAG IP / Myc IP barcode read proportion) (log2 ratio); each designed protein is fused to an ALFA-tag nanobody in HEK293 cells to bring the named protein to FLAG-tagged glucokinase (GCK); Myc marks an untargeted standard; higher = target protein stabilised (more abundant)
Details: target protein: 3xFLAG-MCP-GCK-ALFA reporter; HEK293 landing pad (RPLP)
Procedure: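 LABEL-seq trans screen in HEK293 landing-pad cells. Each de novo designed 100-aa effector handle, binding the indicated effector (E3 ligase, DUB or autophagy protein), is fused to a constant NbALFA target handle and induced with 2 ug/mL doxycycline. A FLAG-MCP-GCK-ALFA target and a Myc-MCP standard reporter were transfected, and after 48 h circRNA barcodes were recovered by anti-FLAG and anti-Myc IP and sequenced. The value is the median across barcodes (at least 3 per design) of log2(FLAG/Myc read-proportion ratio), with the two transfection replicates pooled. Negative values mean degradation and positive values mean stabilisation of the target.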

Row | Binder | median log2 fold change
1 | B1 | 0.0901
2 | B2 | 0.136
3 | B3 | -0.0129
4 | B4 | 0.00127
5 | B5 | -0.0498
6 | B6 | -0.24
7 | B7 | 0.0457
8 | B8 | 0.149
9 | B9 | 0.154
10 | B10 | -0.315
11 | B11 | 0.196
12 | B12 | 0.108
13 | B13 | 0.243
14 | B14 | 0.0779
15 | B15 | -0.00895
16 | B16 | 0.117
